Unmarked numbers belong to inactive results.

Here are results for 40 targets from the supplement of paper PMC11001985.

Chain of UniProt P12235 (P12235 whole entry): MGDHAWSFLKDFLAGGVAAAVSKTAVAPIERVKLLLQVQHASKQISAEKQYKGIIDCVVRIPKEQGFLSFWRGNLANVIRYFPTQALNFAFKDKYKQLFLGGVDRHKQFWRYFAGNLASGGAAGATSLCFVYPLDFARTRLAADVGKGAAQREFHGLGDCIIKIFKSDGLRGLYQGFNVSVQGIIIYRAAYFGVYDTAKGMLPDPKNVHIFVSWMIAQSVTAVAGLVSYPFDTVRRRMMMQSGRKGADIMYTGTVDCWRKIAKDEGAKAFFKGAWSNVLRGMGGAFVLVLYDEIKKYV
Chain of UniProt P02675 (P02675 whole entry): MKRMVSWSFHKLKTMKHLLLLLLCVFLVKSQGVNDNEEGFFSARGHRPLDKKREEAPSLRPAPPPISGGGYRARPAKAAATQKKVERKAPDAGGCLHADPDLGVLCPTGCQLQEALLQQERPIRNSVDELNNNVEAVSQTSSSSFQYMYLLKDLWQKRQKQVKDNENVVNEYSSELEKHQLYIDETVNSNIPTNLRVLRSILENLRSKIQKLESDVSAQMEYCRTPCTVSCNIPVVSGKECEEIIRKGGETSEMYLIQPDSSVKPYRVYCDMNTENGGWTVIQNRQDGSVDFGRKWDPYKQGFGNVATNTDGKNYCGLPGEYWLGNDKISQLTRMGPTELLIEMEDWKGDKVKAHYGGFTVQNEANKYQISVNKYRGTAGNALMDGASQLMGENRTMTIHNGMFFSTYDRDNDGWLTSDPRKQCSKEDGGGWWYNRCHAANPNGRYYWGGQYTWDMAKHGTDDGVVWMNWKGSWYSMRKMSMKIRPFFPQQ
Chain of UniProt P49327 (P49327 whole entry, looked up): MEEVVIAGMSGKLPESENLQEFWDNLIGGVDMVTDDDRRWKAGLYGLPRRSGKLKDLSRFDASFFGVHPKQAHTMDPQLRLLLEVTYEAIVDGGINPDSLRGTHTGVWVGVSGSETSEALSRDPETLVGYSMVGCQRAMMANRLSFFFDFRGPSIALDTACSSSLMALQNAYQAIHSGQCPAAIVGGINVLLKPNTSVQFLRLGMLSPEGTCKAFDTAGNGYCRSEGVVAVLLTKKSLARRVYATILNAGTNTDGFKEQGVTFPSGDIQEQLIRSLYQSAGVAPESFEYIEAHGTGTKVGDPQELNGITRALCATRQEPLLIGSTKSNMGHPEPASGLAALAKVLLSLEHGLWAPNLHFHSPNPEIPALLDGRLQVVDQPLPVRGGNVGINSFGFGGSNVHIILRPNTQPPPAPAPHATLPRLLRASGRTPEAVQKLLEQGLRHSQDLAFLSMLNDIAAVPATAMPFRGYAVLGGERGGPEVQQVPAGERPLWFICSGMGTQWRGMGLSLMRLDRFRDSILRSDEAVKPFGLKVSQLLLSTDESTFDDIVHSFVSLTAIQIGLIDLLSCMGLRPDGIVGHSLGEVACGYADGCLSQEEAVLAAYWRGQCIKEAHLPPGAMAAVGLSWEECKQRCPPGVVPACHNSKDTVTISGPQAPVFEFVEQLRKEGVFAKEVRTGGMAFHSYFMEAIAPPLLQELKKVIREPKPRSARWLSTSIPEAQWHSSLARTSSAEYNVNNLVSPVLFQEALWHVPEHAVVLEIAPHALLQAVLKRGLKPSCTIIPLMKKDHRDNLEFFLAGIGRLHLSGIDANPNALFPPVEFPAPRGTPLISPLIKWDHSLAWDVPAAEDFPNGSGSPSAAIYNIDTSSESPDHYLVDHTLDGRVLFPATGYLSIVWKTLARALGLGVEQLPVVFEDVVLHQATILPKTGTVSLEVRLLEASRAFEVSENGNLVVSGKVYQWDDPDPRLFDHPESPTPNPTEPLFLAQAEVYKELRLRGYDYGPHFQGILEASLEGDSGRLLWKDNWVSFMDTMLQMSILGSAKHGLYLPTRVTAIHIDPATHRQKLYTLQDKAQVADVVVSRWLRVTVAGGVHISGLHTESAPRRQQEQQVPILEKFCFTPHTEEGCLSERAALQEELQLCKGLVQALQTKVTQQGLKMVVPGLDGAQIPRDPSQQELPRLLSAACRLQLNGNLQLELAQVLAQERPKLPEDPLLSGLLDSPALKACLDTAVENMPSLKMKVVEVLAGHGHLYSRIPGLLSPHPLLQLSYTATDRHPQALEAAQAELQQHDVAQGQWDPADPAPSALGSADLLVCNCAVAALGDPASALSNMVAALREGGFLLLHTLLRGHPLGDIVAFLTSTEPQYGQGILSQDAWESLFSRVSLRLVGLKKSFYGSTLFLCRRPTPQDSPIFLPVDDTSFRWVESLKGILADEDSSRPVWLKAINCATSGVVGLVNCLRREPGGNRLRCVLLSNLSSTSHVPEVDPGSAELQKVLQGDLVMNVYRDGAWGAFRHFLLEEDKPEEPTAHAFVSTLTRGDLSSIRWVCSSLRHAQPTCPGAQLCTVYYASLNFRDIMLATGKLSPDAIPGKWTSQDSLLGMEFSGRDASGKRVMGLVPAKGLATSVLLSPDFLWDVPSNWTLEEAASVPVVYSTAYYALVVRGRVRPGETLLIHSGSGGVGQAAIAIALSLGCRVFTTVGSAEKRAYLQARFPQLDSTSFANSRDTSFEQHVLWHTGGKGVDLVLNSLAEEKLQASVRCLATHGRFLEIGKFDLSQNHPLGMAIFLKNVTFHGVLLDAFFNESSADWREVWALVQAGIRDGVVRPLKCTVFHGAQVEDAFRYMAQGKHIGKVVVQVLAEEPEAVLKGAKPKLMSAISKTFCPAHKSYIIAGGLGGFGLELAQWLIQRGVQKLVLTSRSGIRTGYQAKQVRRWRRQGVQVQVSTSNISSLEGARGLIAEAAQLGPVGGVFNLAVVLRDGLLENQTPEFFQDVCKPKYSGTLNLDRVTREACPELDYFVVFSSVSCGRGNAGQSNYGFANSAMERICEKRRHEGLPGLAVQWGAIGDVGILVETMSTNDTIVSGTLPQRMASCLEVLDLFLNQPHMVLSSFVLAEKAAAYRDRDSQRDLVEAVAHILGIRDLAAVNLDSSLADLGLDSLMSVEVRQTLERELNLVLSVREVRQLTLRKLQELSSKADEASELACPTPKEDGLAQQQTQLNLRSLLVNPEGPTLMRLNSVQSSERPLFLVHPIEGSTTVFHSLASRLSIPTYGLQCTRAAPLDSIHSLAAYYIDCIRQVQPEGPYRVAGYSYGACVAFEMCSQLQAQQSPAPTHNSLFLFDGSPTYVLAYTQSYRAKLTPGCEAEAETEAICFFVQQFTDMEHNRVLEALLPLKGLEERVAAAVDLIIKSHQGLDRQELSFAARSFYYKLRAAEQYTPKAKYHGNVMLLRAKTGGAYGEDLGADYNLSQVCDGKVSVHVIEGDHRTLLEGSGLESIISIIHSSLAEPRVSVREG
Chain of UniProt Q9NX63 (Q9NX63 whole entry): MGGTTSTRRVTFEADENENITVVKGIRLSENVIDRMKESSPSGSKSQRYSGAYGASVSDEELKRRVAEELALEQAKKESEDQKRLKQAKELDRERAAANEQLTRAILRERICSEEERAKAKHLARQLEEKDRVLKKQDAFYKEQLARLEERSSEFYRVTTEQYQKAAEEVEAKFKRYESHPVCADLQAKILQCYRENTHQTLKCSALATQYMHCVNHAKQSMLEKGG
Chain of UniProt Q6NZI2 (Q6NZI2 whole entry): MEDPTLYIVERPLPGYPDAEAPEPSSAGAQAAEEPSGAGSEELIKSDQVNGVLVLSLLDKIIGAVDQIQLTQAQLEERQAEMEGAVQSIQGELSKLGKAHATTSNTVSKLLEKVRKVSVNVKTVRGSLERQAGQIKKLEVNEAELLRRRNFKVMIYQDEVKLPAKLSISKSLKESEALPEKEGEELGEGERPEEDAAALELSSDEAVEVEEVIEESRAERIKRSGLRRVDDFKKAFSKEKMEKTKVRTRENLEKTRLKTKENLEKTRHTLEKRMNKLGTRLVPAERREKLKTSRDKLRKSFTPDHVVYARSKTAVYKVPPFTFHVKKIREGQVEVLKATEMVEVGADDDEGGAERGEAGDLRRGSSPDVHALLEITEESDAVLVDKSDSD
Chain of UniProt Q96J84 (Q96J84 whole entry): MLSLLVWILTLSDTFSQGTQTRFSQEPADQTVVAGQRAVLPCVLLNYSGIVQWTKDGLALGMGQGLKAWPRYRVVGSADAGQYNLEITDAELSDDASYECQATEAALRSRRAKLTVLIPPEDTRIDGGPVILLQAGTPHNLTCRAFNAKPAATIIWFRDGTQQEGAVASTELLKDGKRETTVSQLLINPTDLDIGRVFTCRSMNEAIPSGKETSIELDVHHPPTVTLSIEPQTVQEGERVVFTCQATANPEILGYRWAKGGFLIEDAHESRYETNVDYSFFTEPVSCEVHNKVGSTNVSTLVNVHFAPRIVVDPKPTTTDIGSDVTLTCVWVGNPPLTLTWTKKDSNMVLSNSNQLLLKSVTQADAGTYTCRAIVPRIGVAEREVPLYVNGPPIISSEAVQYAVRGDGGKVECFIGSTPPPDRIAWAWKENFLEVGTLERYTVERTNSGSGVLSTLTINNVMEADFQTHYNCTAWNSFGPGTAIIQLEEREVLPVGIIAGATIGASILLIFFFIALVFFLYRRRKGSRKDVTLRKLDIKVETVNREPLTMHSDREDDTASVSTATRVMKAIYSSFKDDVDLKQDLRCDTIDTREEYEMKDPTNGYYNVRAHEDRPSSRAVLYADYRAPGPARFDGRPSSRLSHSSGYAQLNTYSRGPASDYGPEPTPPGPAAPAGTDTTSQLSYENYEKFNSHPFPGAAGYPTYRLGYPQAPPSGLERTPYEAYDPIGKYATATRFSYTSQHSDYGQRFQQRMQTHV
Chain of UniProt P30533 (P30533 whole entry): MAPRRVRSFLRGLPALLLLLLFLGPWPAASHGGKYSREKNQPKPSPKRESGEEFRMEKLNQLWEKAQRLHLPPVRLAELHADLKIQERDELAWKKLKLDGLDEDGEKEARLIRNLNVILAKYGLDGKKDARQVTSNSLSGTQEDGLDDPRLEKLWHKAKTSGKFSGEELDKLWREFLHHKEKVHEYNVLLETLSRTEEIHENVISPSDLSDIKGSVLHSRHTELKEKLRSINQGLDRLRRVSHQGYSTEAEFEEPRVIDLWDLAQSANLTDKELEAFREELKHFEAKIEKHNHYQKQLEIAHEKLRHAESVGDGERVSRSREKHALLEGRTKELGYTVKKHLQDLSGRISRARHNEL

Compound in this assay: C#CCNC(=O)CCSSCCC(=O)NCCc1ccc(C=O)c(C=O)c1
As to the kind of experiment: lysine labeling ratio R10:1 (500 µM / 50 µM probe), SILAC-ABPP in living cells; higher = lower intrinsic lysine reactivity toward the probe, active = 2 or less. The following applies: HeLa; probe concentrations 500 vs 50 µM. As to the method: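 Living HeLa cells (SILAC light/heavy) in PBS at room temperature were labeled with 50 µM versus 500 µM of the lysine-reactive, reductant-cleavable probe OPA-S-S-alkyne (SILAC labeling time not stated). Probe-modified peptides were CuAAC-biotinylated, captured on neutravidin and eluted with DTT/IAA, then quantified by LC-MS/MS. R = median peptide ratio per lysine (500/50 µM), combined over 3 forward and 3 reverse SILAC replicates. Ratios are capped at 20; R < 2 = hyper-reactive.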
UniProt Q13131 (lysine site: K56): the “lysine labeling ratio R10:1” value was 14.5. To “FASN (lysine site: K436) (UniProt P49327)” belongs 5.67; to “PSMC3 (lysine site: K372) (UniProt P17980)”, 2.19; to “PLOD2 (lysine site: K358) (UniProt O00469)”, 2.23. For “M6PR (lysine site: K44) (UniProt P20645)”, the “lysine labeling ratio R10:1” value is 2.9. As for “PDCD6IP (lysine site: K486) (UniProt Q8WUM4)”, the “lysine labeling ratio R10:1” value is 0.775 (active). The figure for “PLXNB2 (lysine site: K941) (UniProt O15031)” is 2.31.

For “PDIA6 (lysine site: K245) (UniProt Q15084)”, the “lysine labeling ratio R10:1” value is 1.95 (active).

On to “DSC2 (lysine site: K381) (UniProt Q02487)”, for which the “lysine labeling ratio R10:1” value is 1.71 (active). For “CCT6A (lysine site: K199) (UniProt P40227)”, the “lysine labeling ratio R10:1” value is 0.593 (active). To “FGB (lysine site: K426) (UniProt P02675)” belongs 2.95; to “RPS3 (lysine site: K62) (UniProt P23396)”, 3.22; to “LRPAP1 (lysine site: K107) (UniProt P30533)”, 1.78 (active).

For “SLC25A4 (lysine site: K245) (UniProt P12235)”, the “lysine labeling ratio R10:1” value is 1.72 (active). The figure for UniProt Q6NZI2 (lysine site: K276) is 4.1; for “ADAM9 (lysine site: K368) (UniProt Q13443)” it is 3.66; for “AKR1B1 (lysine site: K263) (UniProt P15121)” it is 8.32. The figure for “SPTAN1 (lysine site: K719) (UniProt Q13813)” is 3.93; for “RPL35A (lysine site: K95) (UniProt P18077)” it is 3.1. The figure for “RPL3 (lysine site: K155) (UniProt P39023)” is 0.69 (active); for “HEXB (lysine site: K517) (UniProt P07686)” it is 2.41. Turning to “FAT4 (lysine site: K1675) (UniProt Q6V0I7)”, the “lysine labeling ratio R10:1” value is 1.93 (active).

GPI (lysine site: K89) (UniProt P06744): the “lysine labeling ratio R10:1” value is 1.12 (active).

“FLOT2 (lysine site: K132) (UniProt Q14254)”: the “lysine labeling ratio R10:1” value was 2.82. The figure for UniProt P62805 (lysine site: K92) is 7.01; for “TUBA1A (lysine site: K336) (UniProt Q71U36)” it is 2 (active); for “L1CAM (lysine site: K144) (UniProt P32004)” it is 1.09 (active). Take “MYH9 (lysine site: K1669) (UniProt P35579)”: the “lysine labeling ratio R10:1” value was 5.57. Turning to “LMO7 (lysine site: K1455) (UniProt Q8WWI1)”, the “lysine labeling ratio R10:1” value was 1.37 (active). For “LDLR (lysine site: K782) (UniProt P01130)”, the “lysine labeling ratio R10:1” value is 3.22. With “CACNA2D1 (lysine site: K1048) (UniProt P54289)”, the “lysine labeling ratio R10:1” value is 6.59. The figure for “CHCHD3 (lysine site: K37) (UniProt Q9NX63)” is 1.57 (active); for “KIRREL (lysine site: K113) (UniProt Q96J84)” it is 2.15.

Consider UniProt Q8WXI7 (lysine site: K13402), for which the “lysine labeling ratio R10:1” value is 5.02. To “TNKS1BP1 (lysine site: K1676) (UniProt Q9C0C2)” belongs 2.22; to UniProt Q96TA1 (lysine site: K430), 1.69 (active); to “HNRNPM (lysine site: K698) (UniProt P52272)”, 0.67 (active).

For “RARS (lysine site: K471) (UniProt P54136)”, the “lysine labeling ratio R10:1” value is 2.85.

For the target “NENF (lysine site: K136) (UniProt Q9UMX5)”, the “lysine labeling ratio R10:1” value is 0.955 (active). To “CPM (lysine site: K135) (UniProt P14384)” belongs 0.991 (active).
